Four sequences from article PMC8384837, “Expanding the binding specificity for RNA recognition by a PUF domain” can be followed below.

Holding throughout (experiment): yeast three-hybrid, YBZ-1, SC-Leu-His + 0.5 mM 3-AT, 4 days
What all share (conditions): tags: N-Gal4 AD-HA kept; label: inside an RPR1-promoter hybrid RNA with tandem MS2 sites; ssRNA

Assay [1] deals with T1, PUM1 PUF domain R6-NWL (Homo sapiens, UniProt Q14671 828-1176, Y1044W;Q1047L).
T1 sequence: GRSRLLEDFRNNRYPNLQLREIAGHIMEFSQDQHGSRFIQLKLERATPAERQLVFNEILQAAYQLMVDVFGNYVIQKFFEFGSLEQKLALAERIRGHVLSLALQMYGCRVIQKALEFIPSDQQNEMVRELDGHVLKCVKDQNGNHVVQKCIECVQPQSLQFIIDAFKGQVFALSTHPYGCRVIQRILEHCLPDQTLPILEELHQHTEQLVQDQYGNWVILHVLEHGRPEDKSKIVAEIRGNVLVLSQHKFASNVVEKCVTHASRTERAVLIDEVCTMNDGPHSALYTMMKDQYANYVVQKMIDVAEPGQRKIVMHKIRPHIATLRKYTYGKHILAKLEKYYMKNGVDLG
A digest of the protocol:
(§1)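 Matching RNA elements and Pumilio-1 PUF domain libraries, randomized at the three base-contacting residues of every repeat, were co-expressed from a centromeric plasmid in strain YBZ-1 (LexA–MS2 coat fusion, HIS3 reporter). The repeat regions were PCR-amplified and Illumina-sequenced from cells grown four days on SC-Leu (input) or SC-Leu-His + 0.5 mM 3-AT (selection). The interaction score is the log change in variant frequency from input to selection. It is computed in log2, with a pseudocount of 1 for absent variants.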

Assay [2] addresses PUM1 PUF domain R1-QCR (Homo sapiens, UniProt Q14671 828-1176, S863Q;R864C;Q867R). A digest of the protocol: as §1
The target in assay [3] is PUM1 PUF domain R1-SYK (Homo sapiens, UniProt Q14671 828-1176, R864Y;Q867K). The procedure, abridged:
as §1

Assay [4] addresses PUM1 PUF domain R5-RQN (Homo sapiens, UniProt Q14671 828-1176, C1007R;R1008Q;Q1011N). The procedure, abridged:
as §1

Assay [5] addresses PUM1 PUF domain R7-RRN (Homo sapiens, UniProt Q14671 828-1176, S1079R;N1080R;E1083N). A digest of the protocol: as §1

Take “GGCUAGAACUAGUGGAUCCCCCGGCGCCCGGCGGCUCGAGCCCGGGUAAGUGAAAAUAGUCUGCAUGCCGCCGGGCGCCAUGCCUGCAGGUCGACUCUAGAAAACAUG”: the binding signal in assay [1] was 2.34 log2 enrichment (interaction score). For the sequence “GGCUAGAACUAGUGGAUCCCCCGGCGCCCGGCGGCUCGAGCCCGGGUAAGUGUAAAUCGUCUGCAUGCCGCCGGGCGCCAUGCCUGCAGGUCGACUCUAGAAAACAUG”, the binding signal in assay [2] was 2.48 log2 enrichment (interaction score); in assay [3], 2.72 log2 enrichment (interaction score). As for “GGCUAGAACUAGUGGAUCCCCCGGCGCCCGGCGGCUCGAGCCCGGGUAAGUGUGAAUAGUCUGCAUGCCGCCGGGCGCCAUGCCUGCAGGUCGACUCUAGAAAACAUG”, the binding signal in assay [4] was 1.54 log2 enrichment (interaction score). On to “GGCUAGAACUAGUGGAUCCCCCGGCGCCCGGCGGCUCGAGCCCGGGUAAGUCUAAAUAGUCUGCAUGCCGCCGGGCGCCAUGCCUGCAGGUCGACUCUAGAAAACAUG”, for which the binding signal in assay [5] was 3.94 log2 enrichment (interaction score).
